Each structure is given as a SMILES string. In all, about 310,000 compounds went through this assay and about 14,000 (4.5%) showed an effect of 50% or more. The effect is printed as a negative number. This excerpt belongs to a sample that is enriched for strong results.
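Note: peak tail current of the secondary pulse compared with the same well before compound.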

human ether-à-go-go-related gene (hERG) potassium channel, sequence (Q12809 whole entry, looked up): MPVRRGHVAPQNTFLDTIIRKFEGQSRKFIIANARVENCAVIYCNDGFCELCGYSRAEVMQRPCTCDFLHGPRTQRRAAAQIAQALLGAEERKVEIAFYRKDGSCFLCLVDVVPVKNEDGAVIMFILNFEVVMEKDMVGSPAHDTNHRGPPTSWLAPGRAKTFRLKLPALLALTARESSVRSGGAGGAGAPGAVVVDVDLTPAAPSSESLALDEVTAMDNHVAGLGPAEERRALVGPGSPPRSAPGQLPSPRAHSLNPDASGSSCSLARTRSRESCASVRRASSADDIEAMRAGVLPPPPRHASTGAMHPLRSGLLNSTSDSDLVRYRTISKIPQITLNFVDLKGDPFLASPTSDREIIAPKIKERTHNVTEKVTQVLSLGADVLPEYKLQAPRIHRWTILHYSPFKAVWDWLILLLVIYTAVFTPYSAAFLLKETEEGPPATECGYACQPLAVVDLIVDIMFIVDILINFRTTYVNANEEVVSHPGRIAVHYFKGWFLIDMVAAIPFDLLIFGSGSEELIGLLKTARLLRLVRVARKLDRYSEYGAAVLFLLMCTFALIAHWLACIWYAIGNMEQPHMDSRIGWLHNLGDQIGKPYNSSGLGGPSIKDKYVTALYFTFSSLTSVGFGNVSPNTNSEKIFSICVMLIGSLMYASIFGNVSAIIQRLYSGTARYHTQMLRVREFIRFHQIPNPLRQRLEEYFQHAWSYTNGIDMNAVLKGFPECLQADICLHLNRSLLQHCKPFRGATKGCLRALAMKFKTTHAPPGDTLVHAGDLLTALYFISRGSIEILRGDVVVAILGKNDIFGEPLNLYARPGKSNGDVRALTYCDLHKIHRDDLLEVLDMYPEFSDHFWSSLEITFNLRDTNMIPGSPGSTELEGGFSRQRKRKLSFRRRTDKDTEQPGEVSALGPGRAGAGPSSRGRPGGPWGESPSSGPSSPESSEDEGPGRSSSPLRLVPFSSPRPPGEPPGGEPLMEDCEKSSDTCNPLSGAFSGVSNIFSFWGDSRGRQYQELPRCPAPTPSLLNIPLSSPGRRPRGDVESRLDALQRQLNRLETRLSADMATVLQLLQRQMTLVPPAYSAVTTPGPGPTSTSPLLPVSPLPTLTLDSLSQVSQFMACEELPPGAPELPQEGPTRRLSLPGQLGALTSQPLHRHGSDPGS

The assay concerns the target human ether-à-go-go-related gene (hERG) potassium channel (human, UniProt Q12809). Description: primary screen, population patch clamp on CHO cells stably expressing hERG; higher = less effect of the substance.
In the case of `NC(=O)c1ccc(CN2CCC(Cc3ccccc3)CC2)cc1`, the “hERG current change (%, negative = inhibition) at 10uM” value is -57.1%. For the compound `COCCCn1c(C(=O)Nc2ccc3c(c2)OCO3)cc2c(=O)n3ccccc3nc21`, the “hERG current change (%, negative = inhibition) at 10uM” value came to 8.51%. Consider `CCCC1(c2ccccc2)NC(=O)N(CC(=O)Nc2cc(S(=O)(=O)N3CCOCC3)ccc2Cl)C1=O` (centres unmarked), for which the “hERG current change (%, negative = inhibition) at 10uM” value was found to be -22.6%. For `O=C(Nc1ccccc1F)C1CCCN(S(=O)(=O)c2ccccc2)C1` (centres unmarked), the “hERG current change (%, negative = inhibition) at 10uM” value is reported as -10.3%. Regarding `CCOc1ccc(NC(=O)CCN2CCN(c3ccccc3F)CC2)cc1`, the “hERG current change (%, negative = inhibition) at 10uM” value is -20.2%. Consider `CCN(CC)CCn1c(C)nc2ccccc21.Cl`, for which the “hERG current change (%, negative = inhibition) at 10uM” value is -9.07%. As for `COc1ccc(C(=O)c2oc3ccc(OC)cc3c2NC(C)=O)cc1`, the “hERG current change (%, negative = inhibition) at 10uM” value was 27.6%.

Consider `COc1ccc(CN(CCc2ccccc2)Cc2ccccc2)cc1OC.O=C(O)C(=O)O`, for which the “hERG current change (%, negative = inhibition) at 10uM” value was -9.99%.

On to `CCCCc1nc(NCCO)c(C#N)c2c1CCCC2`, for which the “hERG current change (%, negative = inhibition) at 10uM” value is on record as -15.7%. As to `OCCC#Cc1ccc(CN2CCN(C3CCCCC3)C(CCO)C2)cc1` (centres unmarked), the “hERG current change (%, negative = inhibition) at 10uM” value was -0.113%. As for `COc1ccc(NC(C)=O)cc1NC(=O)c1ccc(Cl)cc1`, the figure is -18.2%; as for `CN1CCN(S(=O)(=O)c2cccc(C(=O)Nc3cc(Cl)ccc3N3CCOCC3)c2)CC1`, -42.3%; as for `COc1ccc(-c2csc3ncnc(N4CCN(S(=O)(=O)c5cccc(F)c5)CC4)c23)cc1`, -3.5%.

As to `Cc1nn2c(-c3cccc(NC(=O)CSc4nc5ccccc5o4)c3)nnc2c2ccccc12`, the “hERG current change (%, negative = inhibition) at 10uM” value was -70.8%. In the case of `COc1ccc(C(=O)CNc2ccccc2C#N)cc1`, the “hERG current change (%, negative = inhibition) at 10uM” value is listed as 28.1%. On to `OCCCn1c(CCNc2nc(-c3ccc(F)cc3)cs2)nc2cc(C(F)(F)F)ccc21`, for which the “hERG current change (%, negative = inhibition) at 10uM” value stood at -32.3%. As for `O=C(Cn1cnc2ccccc21)Nc1ccc(F)c(F)c1`, the “hERG current change (%, negative = inhibition) at 10uM” value was 8.41%. Consider `Cc1cccc(NC(=O)N2CCC(C(=O)c3ccc(F)cc3)CC2)c1`, for which the “hERG current change (%, negative = inhibition) at 10uM” value is -40.6%. Regarding `C=C(C)C(=O)Nc1cccc(C2=NOC3(C2)C[C@@H](C(N)=O)N(C(=O)C(=C)C)C3)c1` (some centres unmarked), the “hERG current change (%, negative = inhibition) at 10uM” value is recorded as 7.14%. Take `O=C(CN(Cc1ccccc1)C(=O)c1csnn1)NCc1ccc2c(c1)OCO2`: the “hERG current change (%, negative = inhibition) at 10uM” value was found to be -23.4%. Next, `COc1ccc(S(=O)(=O)NC(C)C(=O)NCc2ccccn2)cc1Cl` (centres unmarked): 7.6%. For `Cc1ccccc1OCCN1CCC(Cc2ccccc2)CC1.O=C(O)C(=O)O`, the “hERG current change (%, negative = inhibition) at 10uM” value is -58.5%. As to `Cc1cc(NCCN2CCOCC2)c2ccc3ccccc3c2n1`, the “hERG current change (%, negative = inhibition) at 10uM” value is given as -69.5%. On to `COc1ccc(CCn2c(-c3ccccc3)nc3c(c(=O)c4ccccc4n3C)c2=O)cc1`, for which the “hERG current change (%, negative = inhibition) at 10uM” value was found to be 11.3%. As for `CCOc1ncccc1C(=O)Nc1cc(S(=O)(=O)N2CCCCC2)ccc1OC`, the “hERG current change (%, negative = inhibition) at 10uM” value is given as -8.23%. As for `CS(=O)(=O)c1nc(S(=O)(=O)c2ccc(Cl)cc2)c(N2CCC(O)CC2)s1`, the figure is -13.9%. Turning to `Cc1csc(=O)n1CC(=O)OCc1nnc(-c2ccc(Cl)cc2)o1`, the “hERG current change (%, negative = inhibition) at 10uM” value was -2.32%. Regarding `CC(=O)Nc1ccc(NC(=O)CSc2nnc(-c3cccs3)n2C)cc1`, the “hERG current change (%, negative = inhibition) at 10uM” value is given as -7.69%. Take `COC(=O)C1=C(C)N(c2ccc(C)c(C)c2)/C(=C/c2cccs2)C1=O`: the “hERG current change (%, negative = inhibition) at 10uM” value is on record as -17.7%. Regarding `CCCCn1c2c(c(=N)c3ccccc31)CCC2.I`, the “hERG current change (%, negative = inhibition) at 10uM” value is -50.3%. With `Cn1nc(C(=O)N2CCN(S(=O)(=O)/C=C/c3ccccc3)CC2)c2ccccc2c1=O`, the “hERG current change (%, negative = inhibition) at 10uM” value is reported as -65.1%. As to `COc1ccc(-n2ncc3c2CC(C)(C)CC3NC(=O)CSc2ccccn2)cc1` (centres unmarked), the “hERG current change (%, negative = inhibition) at 10uM” value is on record as -68%. Regarding `CC(C)(CO)Nc1nc(N2CCCC2)nc(N2CCCC2)n1`, the “hERG current change (%, negative = inhibition) at 10uM” value is -13.8%. Consider `CCCCOC(=O)Cn1c(=O)oc2ccc(C)cc21`, for which the “hERG current change (%, negative = inhibition) at 10uM” value is 5.97%. As for `COc1ccc(CNC(=O)CN2CCC(n3nnc4cc(F)ccc43)CC2)cc1`, the figure is -68%. Take `CCC1CCCN1Cn1cnc2c([nH]c3ccccc32)c1=O` (centres unmarked): the “hERG current change (%, negative = inhibition) at 10uM” value is recorded as -62.1%. Regarding `CC(=O)CCc1c[nH]c2c(C(=O)O)cccc12`, the “hERG current change (%, negative = inhibition) at 10uM” value is 5.11%. `COc1ccc(NC(=O)Cn2nnc(C(=O)NCc3cccs3)c2N)cc1`: the “hERG current change (%, negative = inhibition) at 10uM” value is on record as 13.9%. With `O=C(c1cncc(Br)c1)N1CCN(c2ccc([N+](=O)[O-])cc2)CC1`, the “hERG current change (%, negative = inhibition) at 10uM” value is reported as -77%. As for `O=C(/C=C/c1ccc(Cl)cc1)NCCCn1ccnc1`, the figure is -55.8%; as for `NS(=O)(=O)c1ccc(CCNC(=O)CSc2nc3ccccc3c(=O)n2CCN2CCOCC2)cc1`, 41.4%; as for `O=c1[nH]ncc2c3ccccc3n(Cc3ccccc3)c12`, 15.8%. In the case of `Cn1c(C(=O)NCCCN2CCN(c3cccc(Cl)c3)CC2)cc2c(=O)n(C)c3ccccc3c21`, the “hERG current change (%, negative = inhibition) at 10uM” value is 9.13%. In the case of `COc1ccc(C2/C(=C(/O)c3ccccc3)C(=O)C(=O)N2CCO)cc1` (centres unmarked), the “hERG current change (%, negative = inhibition) at 10uM” value was -21.1%. In the case of `CC(=O)Nc1ccccc1NC(=O)COc1cccc2ccccc12`, the “hERG current change (%, negative = inhibition) at 10uM” value is recorded as 18.9%.

As for `Cn1c(SCC(=O)N2CCCc3ccccc32)nc2cccnc21`, the “hERG current change (%, negative = inhibition) at 10uM” value is 9.85%. Regarding `CCN(CCCNC(=O)C1CCN(S(=O)(=O)CC)CC1)c1cccc(C)c1`, the “hERG current change (%, negative = inhibition) at 10uM” value is -40.4%. `CN(CC(=O)Nc1ccccc1Cl)C(=O)COC(=O)c1nc(Cl)ccc1Cl`: the “hERG current change (%, negative = inhibition) at 10uM” value is listed as -20%.

Take `Cc1ccc2nc(-c3ccncc3)cc(C(=O)Nc3ccc4c(c3)OCCO4)c2c1`: the “hERG current change (%, negative = inhibition) at 10uM” value is 3.46%. As to `CC(=O)N1CCN(c2ccccc2NC(=O)Cc2ccc(Cl)cc2)CC1`, the “hERG current change (%, negative = inhibition) at 10uM” value is reported as -64.8%. As for `CCCN1CCN(C2CCCCC2NS(=O)(=O)c2ccccc2)CC1` (centres unmarked), the figure is -44.7%. As to `CC1=NN(c2ccc(Cl)cc2)C(=O)C1`, the “hERG current change (%, negative = inhibition) at 10uM” value turned out to be 3.77%. Turning to `CCc1ccc(N(CC(=O)NC2CCCC2)S(=O)(=O)c2c(C)noc2C)cc1`, the “hERG current change (%, negative = inhibition) at 10uM” value was -7.76%. Next, `Cc1nc2c3cc(Cl)ccc3n(CCN3CCOCC3)c2s1`: -52.2%. With `CC(C)(O)C#Cc1ccc(CN2CCC(n3nccc3NC(=O)C3CC3)CC2)cc1`, the “hERG current change (%, negative = inhibition) at 10uM” value came to -19%. `O=C(c1ccccc1Oc1ccc(C(F)(F)F)cc1[N+](=O)[O-])N1CCOCC1`: the “hERG current change (%, negative = inhibition) at 10uM” value is given as 1.22%.
